In the library only some 2.1% were active in any assay of this set; here they are far more common.
F508del corr: F508del CFTR correction, initial screen, CFBE line, single point; CFBE cells, YFP halide quenching; stimulated with forskolin plus potentiator P3; % fluorescence drop versus neutral controls; activity (quench increase), % at 7.58 µM; 350,000 tested, 0.36% active;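 active means mean added fluorescence quench of at least 8% versus neutral control, with both replicates also reaching 8%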;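 further: cells transiently co-express mutant CFTR-F508del with the halide-sensitive YFP; corrector assay measuring rescue of mutant channel to the surface after 24 h compound exposure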
Ecoli rRNA inh: reduced GFP signal of wild-type E. coli, primary screen, bacterial rRNA inhibitor project, GFP/RFP fluorescence, OD600, single point | E. coli WT GFP vs humanized-ribosome RFP mutants, 24 h; stronger effect = lower value; DMSO median 0, no signal -100 | GFP signal change (wild-type ribosome), % (concentration not given with the values) | 350,000 tested, 1.6% active;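 active means significant combined selectivity score with lowered wild-type GFP, culture density cut under 30%, mutant RFP and density less affected; inactive means any of these conditions unmet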
ARNT TACC3 PPI: disruptors of ARNT/TACC3 protein interaction, primary screen, biochemical, AlphaScreen, single concentration; Transforming acidic coiled-coil-containing protein 3 (Homo sapiens), Q9Y6A5; AlphaScreen His-ARNT PAS-B/GST-TACC3 binding, luminescence; TACC3 fragment carries E629A point mutation; inhibition, % at 9.99 µM; 390,000 tested, 0.66% active;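 active means mean inhibition of replicates at least 50% and at least half of replicates each reaching 50%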
PvdQ inh: P. aeruginosa PvdQ acylase inhibitors, primary screen, biochemical, fluorescence, plate reader and imaging, single point; 340,000 tested, 0.063% active; purified PvdQ acylase; AID 488965, 2010; inhibition, % at 10 µM; PvdQ acylase [Pseudomonas aeruginosa LESB58]; in the data active means inhibition above about 30%, passing the limit was not always enough
ERAP1 inh: human ERAP1 aminopeptidase inhibitors, primary screen, biochemical, single point, plate reader. Endoplasmic reticulum aminopeptidase 1 (Homo sapiens), Q9NZ08. inhibition, % at 10.7 µM. 340,000 tested, 0.15% active. recombinant ERAP1, Leu-AMC fluorescence, 60 min;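 active means mean replicate inhibition of at least 30%, or all replicates individually reaching that 30% level; inactive means mean below 30% and not every replicate reaching it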
Target sequence (Q9NZ08 whole entry, looked up): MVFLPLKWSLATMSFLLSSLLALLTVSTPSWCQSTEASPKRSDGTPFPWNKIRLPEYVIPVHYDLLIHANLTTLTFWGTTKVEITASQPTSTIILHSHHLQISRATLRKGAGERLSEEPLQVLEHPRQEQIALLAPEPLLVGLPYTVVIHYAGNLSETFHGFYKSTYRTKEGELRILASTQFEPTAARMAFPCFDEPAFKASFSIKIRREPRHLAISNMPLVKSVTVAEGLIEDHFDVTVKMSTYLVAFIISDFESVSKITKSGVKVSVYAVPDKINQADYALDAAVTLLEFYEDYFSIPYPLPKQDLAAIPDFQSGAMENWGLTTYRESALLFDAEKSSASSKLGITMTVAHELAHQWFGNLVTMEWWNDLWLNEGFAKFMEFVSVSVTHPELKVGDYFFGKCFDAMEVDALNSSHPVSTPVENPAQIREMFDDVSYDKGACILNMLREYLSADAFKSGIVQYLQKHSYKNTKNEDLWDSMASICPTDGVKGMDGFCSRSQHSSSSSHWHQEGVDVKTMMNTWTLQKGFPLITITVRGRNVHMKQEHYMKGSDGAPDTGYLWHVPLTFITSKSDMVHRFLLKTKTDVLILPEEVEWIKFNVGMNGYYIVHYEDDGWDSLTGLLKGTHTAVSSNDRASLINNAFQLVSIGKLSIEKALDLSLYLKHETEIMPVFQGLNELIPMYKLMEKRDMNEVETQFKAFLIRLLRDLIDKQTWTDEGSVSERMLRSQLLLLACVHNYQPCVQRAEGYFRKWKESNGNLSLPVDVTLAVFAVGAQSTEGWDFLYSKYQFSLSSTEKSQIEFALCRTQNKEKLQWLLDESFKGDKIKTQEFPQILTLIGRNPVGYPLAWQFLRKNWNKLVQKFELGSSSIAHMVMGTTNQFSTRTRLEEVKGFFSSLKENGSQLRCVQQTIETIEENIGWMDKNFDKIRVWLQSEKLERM
Each line names hits and unclear results; the compound was inactive in the other large screens; ! = a repeat was not active.

OCCCNC(=S)Nc1ccc2nc(-c3ccccn3)c(-c3ccccn3)nc2c1	ARNT TACC3 PPI 60 (no result: F508del corr, Ecoli rRNA inh, ERAP1 inh)
CCCN1[C@@H]2c3ccc(-c4cccnc4)c(=O)n3C[C@H]1[C@H](CO)[C@H]2C(=O)NCCc1cn(C)cn1	ERAP1 inh 55 (no result: F508del corr, PvdQ inh)
COc1cc(NC(=O)c2csc(N)n2)cc(C(=O)Nc2cccc(C(F)(F)F)c2)c1	F508del corr 8.0!
O=C(CSc1cccc2cccnc12)Nc1ccccc1F	ARNT TACC3 PPI 59 (no result: ERAP1 inh)
NNC(=O)c1csc(CS(=O)(=O)c2ccc(Cl)cc2)n1	none
O=[N+]([O-])c1ccc(O)c2cccnc12	none
Cn1c(-c2ccccc2)cc(=O)c2ccccc21	none (no result: F508del corr, Ecoli rRNA inh, ERAP1 inh)
CCOc1ccc(OCc2cccc(C(=O)O)c2)cc1	Ecoli rRNA inh -24
CO[C@H]1CN(C)C(=O)c2ccc(NC(=O)C3CCCC3)cc2OC[C@@H](C)N(C(C)=O)C[C@@H]1C	none (no result: PvdQ inh)
Cc1nnc(N/N=C/c2ccccc2F)n1N	none
CN1CCC=C(C(=O)N2c3ccccc3Sc3ccc(Cl)cc32)C1	Ecoli rRNA inh -22.0 (no result: F508del corr)
O=C(C[C@@H]1CC[C@H](NC(=O)C2CCC2)[C@H](CO)O1)NCc1ccccc1Cl	none (no result: PvdQ inh)
CS(=O)(=O)c1cccc(C(=O)Nc2cccc(-c3nc4ccccc4[nH]3)c2)c1	Ecoli rRNA inh -19.4
Fc1ccc(-c2nnc(-c3ccc4ccccc4c3)o2)cc1	Ecoli rRNA inh -6.9
Nc1c(C(=O)O)ccc2c1C(=O)c1ccccc1C2=O	none
Cc1ccc(S(=O)(=O)N(C)C[C@@H]2OCCCC[C@@H](C)Oc3ccc(NC(=O)Cc4ccccc4)cc3C(=O)N([C@@H](C)CO)C[C@@H]2C)cc1	none (no result: PvdQ inh)
Cn1c(N)c(C(=O)N/N=C/c2ccccc2)sc1=S	Ecoli rRNA inh -36
C/C=C/c1cnc2c(c1)C(=O)N([C@H](C)CO)C[C@@H](C)[C@H](CN(C)C(=O)NC1CCCCC1)O2	none (no result: PvdQ inh)
C[C@@H]1CN([C@@H](C)CO)S(=O)(=O)c2ccc(-c3ccc(C#N)cc3)cc2O[C@H]1CN(C)Cc1cccc(F)c1	F508del corr 8.0 (no result: PvdQ inh)
O=C(Nc1cccc(Cl)c1)N1C[C@H]2[C@@H](c3ccccc31)[C@H](CO)N2CC1CCOCC1	none (no result: PvdQ inh)
O=C1c2ccccc2NC(c2cccc([N+](=O)[O-])c2)N1CCc1ccccc1 (stereo not given)	Ecoli rRNA inh -20
COc1ccc(/C=C/C(=O)OCC(=O)c2ccc3c(c2)NC(=O)CO3)c(OC)c1	none (no result: ERAP1 inh)
CN1CCN(C(=O)CCN2C(=O)/C(=C\c3ccc(F)cc3)SC2=S)CC1	none
Nc1ncccc1OCc1ccc(Cl)c(Cl)c1	Ecoli rRNA inh -21
O=c1c(Cc2ccccc2)c(O)c2cccc3c4c(n1c23)CCCC4	Ecoli rRNA inh -19
COc1ccccc1N1CCN(C(CNS(=O)(=O)c2cccs2)c2cccnc2)CC1 (stereo not given)	F508del corr 8.1
COCC(=O)Nc1ccc2c(c1)C(=O)N(C)C[C@@H](OC)[C@@H](C)CN(C(=O)c1ccncc1)[C@H](C)CO2	none (no result: PvdQ inh)
NNc1nc2c(F)cc(F)cc2s1	Ecoli rRNA inh -25
COc1ccccc1NC(=O)CN1CCC(c2nc3ccc(C)cc3[nH]2)CC1	Ecoli rRNA inh -26
COc1ccc2c(c1OC)C(=O)OC2Nc1nc(-c2cc3cc(Br)ccc3oc2=O)cs1 (stereo not given)	Ecoli rRNA inh -26
COCC(=O)Nc1ccc2c(c1)OC[C@H](C)N(C(=O)CC1CC1)C[C@H](C)[C@H](OC)CN(C)C2=O	none (no result: PvdQ inh)
N#Cc1cc([N+](=O)[O-])ccc1Oc1cccc(/C=N/NC(=O)c2cccc(Cl)c2)c1	PvdQ inh 63 (no result: F508del corr, Ecoli rRNA inh, ERAP1 inh)
C=CC(COCc1ccccc1)N(C(=O)OC(C)(C)C)S(=O)(=O)c1ccccc1Br (stereo not given)	none
CCN(CC)CCn1c2ccccc2c2nc3ccccc3nc21	F508del corr 24.2
Cc1ccc(NC(=O)CN(C)S(=O)(=O)c2cccc3cccnc23)cc1C	none
O=C(COc1ccc(F)cc1)NCCCn1ccnc1	none
COc1ccc(-c2csc(NC3OC(=O)c4c3ccc(OC)c4OC)n2)cc1OC (stereo not given)	none (no result: Ecoli rRNA inh)
CCc1c(C)nc2ncnn2c1NCCc1ccc(OC)cc1	F508del corr 11, Ecoli rRNA inh -27
COc1ccc(NC(=O)N(C)C[C@@H]2Oc3ccc(NS(=O)(=O)c4ccccc4)cc3C(=O)N([C@H](C)CO)C[C@@H]2C)cc1	none (no result: PvdQ inh)
CCC(=O)NC(c1ccc(Cl)cc1Cl)c1ccc2cccnc2c1O (stereo not given)	none
CCN(CC)C1=CC2=CC(=C(C#N)C#N)CCC2CC1 (stereo not given)	F508del corr 40.0
Cc1cc(=O)c2ccccc2n1CC(=O)NCc1ccccc1	none (no result: F508del corr, Ecoli rRNA inh, ERAP1 inh)
C[C@H](O)C#Cc1cnc2c(c1)C(=O)N([C@@H](C)CO)C[C@H](C)[C@H](CN(C)C(=O)c1ccccc1F)O2	none (no result: PvdQ inh)
O=C(CN1C(=O)NC2(CCc3ccccc32)C1=O)c1ccc(Br)s1 (stereo not given)	Ecoli rRNA inh -30
O=C(NC(=S)Nc1ccc2ncccc2c1)c1ccccc1	Ecoli rRNA inh -21
COc1ccc(N2C(=O)c3n[nH]c(C)c3C2c2ccc(F)cc2)cc1 (stereo not given)	Ecoli rRNA inh -32 (no result: ARNT TACC3 PPI, PvdQ inh)
CCOc1ccc2nc(NC(=O)CS(=O)(=O)c3ccc(C)cc3)sc2c1	Ecoli rRNA inh -26 (no result: F508del corr)
S=c1[nH]nc2nnc3ccccc3n12	Ecoli rRNA inh -32 (no result: ERAP1 inh)
CC(=NNC(=O)c1ccncc1)c1ccc(O)cc1O	ARNT TACC3 PPI 85
Cc1ccc(OCc2nc(-c3ccccn3)no2)cc1	none
C/C=C/c1ccc([C@@H]2[C@@H](CNC(=O)c3ccccc3)N(C(C)=O)[C@H]2CO)cc1	none (no result: PvdQ inh, ERAP1 inh)
CC(=O)Nc1cn(-c2ccccc2)nc1-c1ccccc1	none (no result: ERAP1 inh)
Cc1onc(-c2ccccc2)c1C(=O)Nc1ccc(Cl)cn1	none
Cc1ccc(S(=O)(=O)N(C)C[C@H]2Oc3ccc(NC(=O)CCCCCC(=O)Nc4ccccc4N)cc3CC(=O)N([C@@H](C)CO)C[C@H]2C)cc1	none (no result: PvdQ inh)
N#C[C@@H]1[C@@H](c2ccccc2-c2ccc(F)cc2)[C@@H](CO)N1C(=O)Cc1ccccc1	none (no result: ARNT TACC3 PPI, PvdQ inh)
O=C(Nc1ccc(F)c(F)c1)c1ccc(F)c(S(=O)(=O)N2CCC3(CC2)OCCO3)c1	Ecoli rRNA inh -27
C[C@@H]1CN([C@@H](C)CO)C(=O)c2cccc(NC(=O)Nc3ccc(C(F)(F)F)cc3)c2O[C@@H]1CN(C)C(=O)NC1CCCCC1	none (no result: PvdQ inh)
COc1ccc(/C(C)=N/NC(=O)c2ccncc2)cc1	ARNT TACC3 PPI 47
